Assay results published in PubChem BioAssay.
The source made the active and inactive calls.

Legend:
[1] = test system: PRMT1 (protein arginine N-methyltransferase 1); assay: PRMT1 binders on small-molecule microarrays, primary screen, biochemical, small-molecule microarray, 635 nm fluorescence (AID 1088); settings: small-molecule microarray binding, higher = more signal;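 further: binding of Prmt1 protein to compounds spotted on small-molecule microarray slides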
[2] = yeast growth modulation, basal conditions, primary screen, YJM789 clinical isolate, OD600, 24 h (AID 1089);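 further: growth of clinical yeast isolate S. cerevisiae YJM 789 seeded 1000 cells per well; test concentration not given here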; settings: S. cerevisiae YJM789 growth, higher = more signal, called active from +8 up or from −8 down
[3] = fission yeast growth modulation, primary screen, strain 972, OD600, 24 h, no modulator (AID 1090);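 further: basal condition with compound alone and no growth modifier present; test concentration not given here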; settings: S. pombe 972 growth, higher = more signal, called active from +8 up or from −8 down
[4] = S. cerevisiae growth modulation with rapamycin, primary screen, strain BY4716, OD600, 96 h (AID 1091); settings: higher = more signal, called active from +8 up or from −8 down; further: test concentration not given here
[5] = target: Torsin-1A-interacting protein 2 (Homo sapiens) (UniProt Q8NFQ8); assay: LULL1 binders on small-molecule microarray, primary screen, cell lysate, human LULL1 lysate, 635/667 nm fluorescence (AID 1092); settings: hLULL1 lysate binding, 635 nm fluorescence, higher = more signal;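 further: probe is lysate of COS7 cells overexpressing human LULL1; score merges per-feature 667 nm fluorescence with signal-to-noise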
Sequence of Torsin-1A-interacting protein 2 (Homo sapiens) (Q8NFQ8 whole entry, looked up): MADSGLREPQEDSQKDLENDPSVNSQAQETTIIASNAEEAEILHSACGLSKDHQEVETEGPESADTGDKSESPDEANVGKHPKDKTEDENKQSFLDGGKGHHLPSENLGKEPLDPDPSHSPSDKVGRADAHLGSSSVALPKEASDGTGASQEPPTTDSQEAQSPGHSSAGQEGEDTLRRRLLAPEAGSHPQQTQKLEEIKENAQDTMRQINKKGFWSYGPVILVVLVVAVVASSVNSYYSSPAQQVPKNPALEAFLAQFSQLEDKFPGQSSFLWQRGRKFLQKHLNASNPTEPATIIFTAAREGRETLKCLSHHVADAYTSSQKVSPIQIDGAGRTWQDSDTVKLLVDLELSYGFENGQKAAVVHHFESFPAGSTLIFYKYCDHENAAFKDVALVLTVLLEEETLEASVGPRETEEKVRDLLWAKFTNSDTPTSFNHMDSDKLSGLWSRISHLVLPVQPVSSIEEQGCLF

[6] = E. coli growth modulation, two-sided OD650, primary screen, E. coli filamentation project, strain DRC41, 24 h (AID 1093); settings: OD650, 24 h, higher = more signal, called active from +8 up or from −8 down;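 further: MC1000 strain lacking acrAB efflux and sulA so SOS filamentation is blocked; test concentration not given here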
[7] = small-molecule microarray binders of probe aLefty2, primary screen, biochemical, biotinylated probe, 635/667 nm fluorescence (AID 1094); settings: higher = more signal;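 further: score merges spot fluorescence near 667 nm with spot signal-to-noise ratio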
[8] = test system: Noggin (protein binding on small-molecule microarray); assay: Noggin binders on small-molecule microarray, primary screen, biochemical, 635/667 nm fluorescence (AID 1095); settings: 635 nm fluorescence, higher = more signal;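 further: score merges 667 nm feature fluorescence with signal to noise over triplicate slides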
[9] = target: Neurogenic locus notch homolog protein 3 (Homo sapiens) (UniProt Q9UM47); assay: NOTCH3 binders on small-molecule microarray, primary screen, biochemical, 635/667 nm fluorescence (AID 1096); settings: NOTCH3 binding, 635 nm fluorescence, higher = more signal
Sequence of Neurogenic locus notch homolog protein 3 (Homo sapiens) (Q9UM47 whole entry, looked up): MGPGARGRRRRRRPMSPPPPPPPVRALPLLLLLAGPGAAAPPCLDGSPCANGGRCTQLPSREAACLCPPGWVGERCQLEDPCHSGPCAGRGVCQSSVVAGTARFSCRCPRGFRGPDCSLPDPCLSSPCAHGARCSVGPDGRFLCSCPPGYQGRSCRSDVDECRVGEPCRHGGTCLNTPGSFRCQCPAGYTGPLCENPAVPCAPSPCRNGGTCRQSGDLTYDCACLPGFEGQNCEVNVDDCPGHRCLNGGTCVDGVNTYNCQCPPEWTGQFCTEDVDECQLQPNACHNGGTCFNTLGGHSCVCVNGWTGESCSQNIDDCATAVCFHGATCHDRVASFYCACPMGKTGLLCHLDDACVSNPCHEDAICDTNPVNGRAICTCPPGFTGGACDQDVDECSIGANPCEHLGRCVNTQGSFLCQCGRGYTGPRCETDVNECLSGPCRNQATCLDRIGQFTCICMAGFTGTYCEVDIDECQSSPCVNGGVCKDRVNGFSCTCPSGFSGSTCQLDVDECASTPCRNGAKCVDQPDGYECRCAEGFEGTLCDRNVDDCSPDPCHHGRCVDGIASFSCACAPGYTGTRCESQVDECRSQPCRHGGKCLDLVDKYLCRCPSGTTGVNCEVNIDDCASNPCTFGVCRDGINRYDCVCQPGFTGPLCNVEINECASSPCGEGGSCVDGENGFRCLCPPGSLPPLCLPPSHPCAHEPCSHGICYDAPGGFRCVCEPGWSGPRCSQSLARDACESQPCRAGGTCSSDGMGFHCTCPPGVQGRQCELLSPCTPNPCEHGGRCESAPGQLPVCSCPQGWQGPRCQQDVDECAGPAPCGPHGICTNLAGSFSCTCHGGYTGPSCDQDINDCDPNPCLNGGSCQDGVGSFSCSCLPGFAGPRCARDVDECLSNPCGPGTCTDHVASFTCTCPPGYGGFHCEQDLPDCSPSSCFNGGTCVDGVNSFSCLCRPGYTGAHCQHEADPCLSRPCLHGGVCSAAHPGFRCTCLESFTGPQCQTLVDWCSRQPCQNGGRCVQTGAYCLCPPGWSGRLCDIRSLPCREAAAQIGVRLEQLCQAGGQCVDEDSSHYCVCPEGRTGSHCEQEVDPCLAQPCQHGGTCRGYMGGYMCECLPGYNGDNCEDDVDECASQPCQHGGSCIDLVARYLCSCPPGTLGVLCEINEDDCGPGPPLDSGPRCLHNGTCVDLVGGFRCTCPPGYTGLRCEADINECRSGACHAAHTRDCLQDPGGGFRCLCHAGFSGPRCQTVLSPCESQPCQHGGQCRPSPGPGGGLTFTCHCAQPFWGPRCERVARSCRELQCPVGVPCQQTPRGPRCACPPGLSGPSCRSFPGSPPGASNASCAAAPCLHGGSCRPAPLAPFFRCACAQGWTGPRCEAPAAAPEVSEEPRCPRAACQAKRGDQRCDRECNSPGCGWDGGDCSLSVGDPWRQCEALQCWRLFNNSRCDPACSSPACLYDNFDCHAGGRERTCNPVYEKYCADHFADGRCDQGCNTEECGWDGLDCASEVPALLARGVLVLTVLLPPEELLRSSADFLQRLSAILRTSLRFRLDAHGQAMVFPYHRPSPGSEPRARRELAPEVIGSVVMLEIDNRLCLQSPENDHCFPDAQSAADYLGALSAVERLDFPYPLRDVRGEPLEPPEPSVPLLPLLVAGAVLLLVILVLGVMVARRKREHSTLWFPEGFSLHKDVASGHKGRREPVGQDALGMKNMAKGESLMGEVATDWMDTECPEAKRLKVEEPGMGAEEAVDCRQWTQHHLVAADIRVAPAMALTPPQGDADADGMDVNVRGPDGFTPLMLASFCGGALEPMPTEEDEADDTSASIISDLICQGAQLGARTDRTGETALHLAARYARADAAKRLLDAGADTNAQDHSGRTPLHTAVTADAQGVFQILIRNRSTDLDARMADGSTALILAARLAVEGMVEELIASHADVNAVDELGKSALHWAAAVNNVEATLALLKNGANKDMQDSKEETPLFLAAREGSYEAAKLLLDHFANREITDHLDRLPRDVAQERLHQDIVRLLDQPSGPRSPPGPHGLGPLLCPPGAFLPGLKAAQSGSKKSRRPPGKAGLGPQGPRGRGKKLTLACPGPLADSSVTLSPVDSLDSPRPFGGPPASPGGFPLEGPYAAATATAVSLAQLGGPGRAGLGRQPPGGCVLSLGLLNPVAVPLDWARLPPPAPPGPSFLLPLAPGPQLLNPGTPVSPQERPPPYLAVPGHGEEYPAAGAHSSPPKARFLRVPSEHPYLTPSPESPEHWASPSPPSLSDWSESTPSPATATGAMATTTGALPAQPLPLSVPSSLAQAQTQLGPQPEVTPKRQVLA

[10] = small-molecule microarray binders of probe aEGFR, primary screen, biochemical, biotinylated probe, 635/667 nm fluorescence (AID 1097); settings: higher = more signal;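 further: probe is a biotinylated anti-EGFR antibody binding compounds printed on slides; score combines fluorescence near 667 nm and signal to noise of each spot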

Row | SMILES | composite z-score [1] | z-score [2] | z-score [3] | z-score [4] | composite z-score [5] | z-score [6] | composite z-score [7] | composite z-score [8] | composite z-score [9] | composite z-score [10]
1 | COCCCN1C(=O)[C@@]2(Cc3ccccc31)c1ccccc1C(=O)N(Cc1ccccc1OC)[C@H]2c1ccc(CO)cc1 | 0.727 | -1.14 (inactive) | -0.2 (inactive) | -1.33 (inactive) | 1.04 | 0.258 (inactive) | 0.0224 | -0.913 | -0.274 | -0.108
2 | C=C(COC)C(=O)CC[C@@H](OC(=O)c1cccnc1)c1cccc(OCCO)c1 | 1.37 | -0.686 (inactive) | -1.14 (inactive) | -0.632 (inactive) | 1.35 | 0.726 (inactive) | 0.0932 | 0.873 | 0.693 | -0.0922
3 | CCCCC(O)C1C=CC2C(=O)NC(=O)C2N1Nc1ccccn1 (stereo not given) | -0.357 | 0.374 (inactive) | 0.667 (inactive) | 0.0569 (inactive) | 0.0273 | -1.73 (inactive) | -0.0825 | -0.0426 | -0.421 | -0.067
4 | Cc1ccccc1C(O)C1C=CC2C(=O)N(c3ccccc3)C(=O)C2N1Nc1ccccc1F (stereo not given) | 1.16 | 0.0769 (inactive) | 0.592 (inactive) | 0.764 (inactive) | 3.41 | -0.927 (inactive) | 0.496 | -0.471 | 1.12 | 0.0122
5 | Cc1ccc(S[C@]2(C(=O)NCCN3CCOCC3)CC(=O)N(C3CCCCC3)[C@@H]2c2ccc(CO)cc2I)cc1 | 1.53 | -0.376 (inactive) | 0.174 (inactive) | 1.28 (inactive) | 3.23 | -0.385 (inactive) | -0.0512 | 0.824 | 1.07 | -0.313
6 | C=CC[C@]1(C(=O)NCc2ccccc2)COC(c2ccc(OCCCO)cc2)=N1 | 0.822 | -1.4 (inactive) | -4.95 (inactive) | -1.22 (inactive) | 2.87 | 1.34 (inactive) | 0.843 | -1 | -0.447 | -0.0675
7 | COCCOC(=O)N1C(=O)[C@@]2(c3cc(C#CC4(O)CCCCCC4)ccc31)[C@H](c1ccc(OCCO)cc1)N1[C@H](c3ccccc3)[C@H](c3ccccc3)OC(=O)[C@H]1[C@@H]2C(=O)N1CCCCCCC1 | 1.55 | 1.42 (inactive) | 0.598 (inactive) | 3.68 (inactive) | 3.09 | 0.436 (inactive) | 1.15 | 1.82 | 1.11 | 0.753
8 | Cc1ccc(S[C@]2(C(=O)NC3CC3)CC(=O)N(Cc3cc(C(F)(F)F)cc(C(F)(F)F)c3)[C@@H]2c2ccc(CO)cc2I)cc1 | 1.28 | -5.04 (inactive) | -3.38 (inactive) | -0.429 (inactive) | 2.2 | 0.545 (inactive) | -0.242 | 0.502 | 0.409 | 0.395
9 | COC(=O)C1=CC(CCCO)=CC(c2ccc(CN3CCCC3)cc2)N(Cc2sc3ccccc3c2Cl)C=C1C(=O)OC (stereo not given) | 1.54 | -3.34 (inactive) | -7.33 (inactive) | -1.39 (inactive) | 3.3 | -0.542 (inactive) | 0.91 | 0.766 | 1.04 | 0.681
10 | [N-]=[N+]=NCc1ccccc1[C@@H]1OC(c2ccc(OCCCO)cc2)=N[C@]1(Cc1ccccc1)C(=O)NCc1ccccc1 | 0.872 | 1.26 (inactive) | 0.8 (inactive) | 8.96 (active) | 3.12 | 0.615 (inactive) | 0.239 | -0.0171 | 0.672 | -0.117
11 | CCCCC(=C=CC[C@@H](O)c1cccc(OCCO)c1)C[C@@H](O)COCc1ccccc1 | 0.554 | -0.59 (inactive) | -1.95 (inactive) | -0.601 (inactive) | 0.866 | 1.84 (inactive) | -0.274 | -0.0311 | -0.184 | -0.188
12 | COCCOC(=O)N1C(=O)[C@@]2(c3cc(C#CCCO)ccc31)[C@H](c1ccccc1OCCO)N1[C@H](c3ccccc3)[C@H](c3ccccc3)OC(=O)[C@H]1[C@@H]2C(=O)N1CCc2cc(OC)c(OC)cc2C1 | 1.54 | 1.88 (inactive) | 0.763 (inactive) | 3 (inactive) | 2.93 | 1.26 (inactive) | -0.0616 | 1.26 | 1.12 | 0.0384
13 | COC(=O)[C@H](Cc1ccc(O)cc1)N1CC2=CCCC=C[C@@H]2[C@H]1[C@H](O)Cc1ccccc1 | 1.13 | -0.662 (inactive) | -2.3 (inactive) | -1.03 (inactive) | 0.616 | 0.65 (inactive) | -0.29 | 0.191 | -0.0213 | -0.112
14 | C[C@]1(C(=O)NCC(F)(F)F)c2ccccc2C(=O)N(Cc2ccc(OC(F)(F)F)cc2)[C@H]1c1ccc(CO)cc1 | 0.64 | 0.0118 (inactive) | -0.47 (inactive) | -0.568 (inactive) | 1.03 | -0.975 (inactive) | -0.133 | 0.344 | -0.464 | -0.0987
15 | COc1cc2c(cc1O)C(c1ccc(CN3CCCC3)cc1)N(Cc1cccc(OC(F)(F)F)c1)CC2 (stereo not given) | 0.996 | -26.1 (active) | -20.2 (active) | -3.95 (inactive) | 3.04 | -6.17 (inactive) | 0.045 | 0.0433 | 0.499 | 0.213
16 | CC(=O)n1cc(C(O)C2C=CC3C(=O)N(c4ccccc4)C(=O)C3N2Nc2ccccc2F)c2ccccc21 (stereo not given) | 0.799 | -0.626 (inactive) | -0.169 (inactive) | -1.6 (inactive) | 2.51 | 1.01 (inactive) | -0.138 | -0.872 | -0.382 | -0.146
17 | O=C1c2ccccc2[C@@]2(Cc3ccccc3N(Cc3ccccc3)C2=O)[C@H](c2ccc(CO)cc2)N1Cc1ccccc1 | 0.131 | -0.82 (inactive) | -0.678 (inactive) | 15.9 (active) | 0.118 | -0.737 (inactive) | -0.0321 | -0.945 | -1.15 | -0.218
18 | C=C(CC1([C@@H](NP(=O)(c2ccccc2)c2ccccc2)[C@H]2C[C@@H]2CCN(C(=O)OCC)S(=O)(=O)c2ccc(C)cc2)CC1)c1ccccc1 | -0.362 | 0.585 (inactive) | 0.722 (inactive) | 3.51 (inactive) | 2.98 | -0.926 (inactive) | 0.502 | 0.229 | 1.02 | 0.104
19 | CCOC(=O)C[C@H]1[C@H](OC(=O)c2ccc(-c3ccccc3)cc2)[C@@H](NC(=O)c2ccc3ccccc3c2)c2cc(OCCCO)ccc2N1C(=O)c1ccccc1 | 0.712 | 0.806 (inactive) | 1.17 (inactive) | 1.26 (inactive) | 1.69 | -1.1 (inactive) | -0.141 | 0.382 | 0.842 | 0.0914
20 | C=CC[C@@]1(C(=O)N(C)C)N=C(c2ccc(OCCCO)cc2)O[C@@H]1c1ccccc1 | 0.52 | -0.69 (inactive) | -2.28 (inactive) | -2.31 (inactive) | 3.5 | -0.343 (inactive) | 0.363 | -0.474 | -0.0401 | 0.464
21 | CN(C)CCCNC(=O)[C@@H]1c2ccccc2C(=O)N(C2Cc3ccccc3C2)[C@H]1c1ccc(CO)cc1 | 1.56 | -0.463 (inactive) | -0.271 (inactive) | -0.915 (inactive) | 2.03 | 0.688 (inactive) | -0.127 | 0.0726 | 0.241 | 0.111
22 | COc1ccc(CCNC(=O)[C@@]2(C)c3ccccc3C(=O)N(Cc3cc(C(F)(F)F)cc(C(F)(F)F)c3)[C@H]2c2ccc(CO)cc2)cc1 | 1.53 | 0.182 (inactive) | -0.836 (inactive) | 1.09 (inactive) | 1.7 | 1.02 (inactive) | 0.795 | 0.179 | 0.0336 | 0.577
23 | C[C@H]1C2[C@H](Cc3ccccc3)NC(=O)[C@]23C(=O)NCC(=O)N2CCC[C@H]2C(=O)NC/C=C\C/C=C/C3[C@@H]2O[C@]12C (stereo not given in full) | -0.115 | -0.479 (inactive) | -0.186 (inactive) | -0.406 (inactive) | -0.691 | 0.924 (inactive) | -0.161 | -0.102 | 0.105 | -0.0531
24 | CC1CC/C=C\[C@H]2OC34C=CCN(CCN5CCOCC5)C(=O)[C@H]3N(CCCCCCO)C(=O)[C@@H]4C2C(=O)O1 (stereo not given in full) | -0.592 | 0.0356 (inactive) | -0.573 (inactive) | 0.132 (inactive) | 0.318 | -0.263 (inactive) | -0.192 | -0.403 | -0.218 | -0.278
25 | C=CCC(OC(C)=O)[C@@H]1[C@@H](N(Cc2cc3ccccc3o2)C(=O)c2cccc3ccccc23)c2cc(OCCCO)ccc2N1C(=O)c1ccc2ccccc2c1 (stereo not given in full) | -0.305 | 0.0315 (inactive) | -0.943 (inactive) | -0.0147 (inactive) | 0.583 | -0.234 (inactive) | 0.0826 | 0.413 | 0.222 | -0.139
26 | COCC1=C([C@H](O)CCc2ccccc2)[C@H](CO)n2c(=O)n(-c3ccccc3)c(=O)n2C1 | -0.872 | -1.47 (inactive) | -1.41 (inactive) | -0.259 (inactive) | -0.728 | 2.86 (inactive) | -0.0146 | -0.0338 | -0.907 | -0.253
27 | CC(C)C[C@@H]1NC(=O)[C@@H]2C[C@H](C(=O)NCCCC[N+](C)(C)C)[C@H](c3ccc(O)cc3)N2C1=O | 1.53 | -0.246 (inactive) | 0.491 (inactive) | -1.48 (inactive) | 1.76 | 0.0731 (inactive) | -0.0295 | 1.91 | 1.02 | 0.0251
28 | COCCOC(=O)N1C(=O)[C@@]2(c3cc(C#CCCO)ccc31)[C@H](C(=O)N1CCN(c3ncccn3)CC1)[C@H]1C(=O)O[C@H](c3ccccc3)[C@H](c3ccccc3)N1[C@@H]2c1ccc(O)cc1 | 1.54 | 0.114 (inactive) | -0.161 (inactive) | 1.63 (inactive) | 2.04 | 1.49 (inactive) | -0.299 | 0.865 | 0.945 | -0.219
29 | CC(C)C[C@@H]1NC(=O)[C@H]2C[C@@H](C(=O)NCCCCCNC(=O)CS)[C@@H](c3ccc(O)cc3)N2C1=O | 1.54 | 0.553 (inactive) | -0.12 (inactive) | 0.871 (inactive) | 2.11 | 0.488 (inactive) | -0.077 | 0.528 | 0.634 | -0.0007
